Data on seven sequences can be found in PMC7862700, “An all-to-all approach to the identification of sequence-specific readers for epigenetic DNA modifications on cytosine”.

Test in all cases: DAPPL (digital affinity profiling via proximity ligation, sequencing); 10 mM Tris-HCl pH 7.5, 50 mM NaCl, 1 mM DTT, 4% glycerol, room temperature, 30 min; GST-TFs on glutathione beads, 16-mer random dsDNA library, 0.1% formaldehyde crosslink after washing; high values mean tight binding
Common to all, as to conditions: protein: recombinant; tags: N-terminal GST; dsDNA, one strand shown

The target in one test is T1, ERF (Homo sapiens, UniProt P50548 1-548).
T1 sequence: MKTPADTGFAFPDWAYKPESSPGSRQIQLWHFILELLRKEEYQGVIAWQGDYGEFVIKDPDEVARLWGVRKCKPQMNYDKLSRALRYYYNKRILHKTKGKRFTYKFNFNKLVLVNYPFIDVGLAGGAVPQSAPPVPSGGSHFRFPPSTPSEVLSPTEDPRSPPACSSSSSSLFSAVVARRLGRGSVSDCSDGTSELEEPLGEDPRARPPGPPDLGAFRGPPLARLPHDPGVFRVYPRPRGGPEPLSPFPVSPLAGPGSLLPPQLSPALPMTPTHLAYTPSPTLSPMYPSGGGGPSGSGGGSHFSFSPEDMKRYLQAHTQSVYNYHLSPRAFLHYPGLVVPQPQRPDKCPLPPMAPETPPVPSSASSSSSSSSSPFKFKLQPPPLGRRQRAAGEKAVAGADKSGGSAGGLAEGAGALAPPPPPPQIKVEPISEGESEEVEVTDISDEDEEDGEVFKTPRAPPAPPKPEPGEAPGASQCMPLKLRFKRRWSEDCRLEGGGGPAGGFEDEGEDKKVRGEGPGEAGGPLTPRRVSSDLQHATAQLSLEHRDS
Summed up: (§1)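 A tag-only sample was pooled with DNA-barcoded human transcription factors that had been expressed in yeast as GST fusions and captured on glutathione beads. The pools were incubated for 30 min at room temperature with 200 nmole of a random double-stranded 16-mer DNA library in Tris/NaCl/DTT/glycerol buffer, then washed, crosslinked with 0.1% formaldehyde, proximity-ligated (BsaI/T4 ligase, 1 h, 37 °C), PCR-amplified and sequenced on an Illumina NextSeq500. Binding signal is each hexamer's read frequency for a factor divided by its frequency for the tag-only sample.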

The target of a further test is T2, ETV3L (Homo sapiens, UniProt Q6ZN32 1-361).
T2 sequence: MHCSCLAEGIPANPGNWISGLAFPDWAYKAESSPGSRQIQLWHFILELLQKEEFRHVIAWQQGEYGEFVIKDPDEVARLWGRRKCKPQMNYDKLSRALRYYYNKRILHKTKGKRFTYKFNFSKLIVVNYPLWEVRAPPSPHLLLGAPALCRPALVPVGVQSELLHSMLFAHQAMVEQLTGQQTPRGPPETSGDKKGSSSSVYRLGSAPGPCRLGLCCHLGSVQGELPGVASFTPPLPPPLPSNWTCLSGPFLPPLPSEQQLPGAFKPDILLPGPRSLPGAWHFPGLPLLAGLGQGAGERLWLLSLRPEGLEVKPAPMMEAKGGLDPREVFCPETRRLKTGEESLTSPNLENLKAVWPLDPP
Summed up:
as §1

For another test, the target named is T3, ETS2 (Homo sapiens, UniProt P15036 1-469).
T3 sequence: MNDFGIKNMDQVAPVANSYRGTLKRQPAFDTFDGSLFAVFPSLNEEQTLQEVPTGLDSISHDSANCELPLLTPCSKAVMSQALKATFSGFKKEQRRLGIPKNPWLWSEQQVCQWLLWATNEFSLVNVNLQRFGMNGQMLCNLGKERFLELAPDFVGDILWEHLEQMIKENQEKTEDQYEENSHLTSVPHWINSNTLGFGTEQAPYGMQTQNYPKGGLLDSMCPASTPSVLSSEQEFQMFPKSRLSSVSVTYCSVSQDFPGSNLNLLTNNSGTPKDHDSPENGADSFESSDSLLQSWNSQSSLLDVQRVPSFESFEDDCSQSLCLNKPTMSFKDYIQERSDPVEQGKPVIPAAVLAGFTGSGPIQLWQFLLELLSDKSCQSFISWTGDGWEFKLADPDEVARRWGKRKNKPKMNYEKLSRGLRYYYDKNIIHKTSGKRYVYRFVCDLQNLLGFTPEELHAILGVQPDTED
An outline of the steps: as §1

The next test concerns the target T4, ETV7 (Homo sapiens, UniProt Q9Y603 1-341).
T4 sequence: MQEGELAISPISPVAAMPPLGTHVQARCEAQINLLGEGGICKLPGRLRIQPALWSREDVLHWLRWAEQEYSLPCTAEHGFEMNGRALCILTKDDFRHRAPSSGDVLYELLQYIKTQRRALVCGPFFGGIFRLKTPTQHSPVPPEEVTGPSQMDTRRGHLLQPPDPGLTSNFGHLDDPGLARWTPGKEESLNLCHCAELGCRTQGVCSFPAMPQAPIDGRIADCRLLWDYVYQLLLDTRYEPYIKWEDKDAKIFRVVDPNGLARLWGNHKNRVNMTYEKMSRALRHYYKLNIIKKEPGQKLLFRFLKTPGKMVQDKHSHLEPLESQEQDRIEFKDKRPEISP
An outline of the steps: as §1

The next test concerns the target T5, ELF5 (Homo sapiens, UniProt Q9UKW6-2 1-255).
T5 sequence: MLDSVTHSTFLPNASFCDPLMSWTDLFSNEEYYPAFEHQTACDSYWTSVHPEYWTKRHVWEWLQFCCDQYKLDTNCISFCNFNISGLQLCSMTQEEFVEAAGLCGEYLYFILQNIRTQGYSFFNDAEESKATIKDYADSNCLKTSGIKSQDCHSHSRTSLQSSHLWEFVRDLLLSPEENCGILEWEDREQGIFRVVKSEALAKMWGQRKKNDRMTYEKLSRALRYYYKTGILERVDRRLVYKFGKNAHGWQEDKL
Summed up: as §1

The next test has as its target T6, ETV3 (Homo sapiens, UniProt P41162-2 1-143).
T6 sequence: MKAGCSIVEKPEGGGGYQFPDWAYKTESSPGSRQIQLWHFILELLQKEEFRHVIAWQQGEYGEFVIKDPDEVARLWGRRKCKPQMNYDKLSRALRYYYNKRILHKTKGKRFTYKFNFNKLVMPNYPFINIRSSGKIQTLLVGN
An outline of the steps:
as §1

A further test deals with ETV6 (Homo sapiens, UniProt P41212 1-452). An outline of the steps: as §1
A further test has as its target T7, SPDEF (Homo sapiens, UniProt O95238 1-335).
T7 sequence: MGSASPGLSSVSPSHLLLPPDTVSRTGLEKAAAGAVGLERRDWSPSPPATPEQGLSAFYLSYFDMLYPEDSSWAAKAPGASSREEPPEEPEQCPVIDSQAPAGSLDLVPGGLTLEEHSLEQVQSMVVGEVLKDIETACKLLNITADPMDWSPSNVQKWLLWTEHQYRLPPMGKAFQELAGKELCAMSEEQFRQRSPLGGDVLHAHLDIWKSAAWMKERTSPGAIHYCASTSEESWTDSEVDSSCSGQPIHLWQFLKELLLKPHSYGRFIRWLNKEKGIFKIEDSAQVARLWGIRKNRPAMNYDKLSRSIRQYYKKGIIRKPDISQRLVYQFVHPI
An outline of the steps:
as §1

ETV6, sequence (P41212 whole entry): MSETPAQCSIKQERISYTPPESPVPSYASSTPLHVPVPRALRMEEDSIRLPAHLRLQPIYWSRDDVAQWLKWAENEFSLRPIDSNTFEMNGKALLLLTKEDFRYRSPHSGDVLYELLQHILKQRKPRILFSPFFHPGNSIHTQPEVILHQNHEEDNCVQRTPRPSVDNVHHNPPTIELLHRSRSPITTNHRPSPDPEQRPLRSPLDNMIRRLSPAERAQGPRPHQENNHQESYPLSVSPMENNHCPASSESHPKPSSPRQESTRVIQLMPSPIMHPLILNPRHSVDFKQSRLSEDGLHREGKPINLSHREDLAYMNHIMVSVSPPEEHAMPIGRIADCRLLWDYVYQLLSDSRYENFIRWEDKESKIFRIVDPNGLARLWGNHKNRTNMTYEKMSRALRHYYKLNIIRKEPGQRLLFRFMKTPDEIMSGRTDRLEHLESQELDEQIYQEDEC

Turning to ACTCGC, the binding signal was 1.17 fold enrichment (6-mer frequency, TF over GST control) in the test with ERF; 1.08 fold enrichment (6-mer frequency, TF over GST control) in the test with ETV3L; 1.14 fold enrichment (6-mer frequency, TF over GST control) in the test with ETS2; 1.09 fold enrichment (6-mer frequency, TF over GST control) in the test with ETV7; 1.08 fold enrichment (6-mer frequency, TF over GST control) in the test with ELF5; 1.08 fold enrichment (6-mer frequency, TF over GST control) with ETV3. In addition, the binding signal with ETV6 is 1.25 fold enrichment (6-mer frequency, TF over GST control).
GAAAAA: the binding signal in the test with ERF is 1.08 fold enrichment (6-mer frequency, TF over GST control); with ETV3L, 1.16 fold enrichment (6-mer frequency, TF over GST control); with ETS2 it was 1.2 fold enrichment (6-mer frequency, TF over GST control); with ETV7, 1.16 fold enrichment (6-mer frequency, TF over GST control); in the test with ELF5 it was 1.22 fold enrichment (6-mer frequency, TF over GST control); with ETV3, 1.09 fold enrichment (6-mer frequency, TF over GST control). Moreover, the binding signal with ETV6 was 1.17 fold enrichment (6-mer frequency, TF over GST control).
In the case of TTTAGT, the binding signal is 1.03 fold enrichment (6-mer frequency, TF over GST control) with ERF; 1.09 fold enrichment (6-mer frequency, TF over GST control) in the test with ETV3L; 1.04 fold enrichment (6-mer frequency, TF over GST control) with ETS2; 1.04 fold enrichment (6-mer frequency, TF over GST control) with SPDEF; 1.11 fold enrichment (6-mer frequency, TF over GST control) with ETV3; 1.12 fold enrichment (6-mer frequency, TF over GST control) with ETV6.
For the sequence TCTAGG, the binding signal with ERF was 1.03 fold enrichment (6-mer frequency, TF over GST control); in the test with ETV3L it was 1.08 fold enrichment (6-mer frequency, TF over GST control); with ETS2, 1.02 fold enrichment (6-mer frequency, TF over GST control); in the test with ETV7 it was 1.16 fold enrichment (6-mer frequency, TF over GST control); in the test with ELF5, 1.07 fold enrichment (6-mer frequency, TF over GST control); with ETV3, 1.12 fold enrichment (6-mer frequency, TF over GST control). In addition, the binding signal in the test with ETV6 was 1.02 fold enrichment (6-mer frequency, TF over GST control).
Regarding CATTAT, the binding signal is 1.21 fold enrichment (6-mer frequency, TF over GST control) with ERF; 1.24 fold enrichment (6-mer frequency, TF over GST control) with ETV3L; 1.21 fold enrichment (6-mer frequency, TF over GST control) with ETS2; 1.31 fold enrichment (6-mer frequency, TF over GST control) in the test with ETV7; 1.12 fold enrichment (6-mer frequency, TF over GST control) with ELF5; 1.15 fold enrichment (6-mer frequency, TF over GST control) with ETV3. Besides, the binding signal with ETV6 was 1.2 fold enrichment (6-mer frequency, TF over GST control).
Turning to AAGCTG, the binding signal with ERF is 1.18 fold enrichment (6-mer frequency, TF over GST control); with ETV3L, 1.05 fold enrichment (6-mer frequency, TF over GST control); with ETS2 it was 1.13 fold enrichment (6-mer frequency, TF over GST control); with ETV7 it was 1.18 fold enrichment (6-mer frequency, TF over GST control); in the test with ELF5, 1.11 fold enrichment (6-mer frequency, TF over GST control); with ETV3, 1.24 fold enrichment (6-mer frequency, TF over GST control). For the same sequence, the binding signal with ETV6 is 1.08 fold enrichment (6-mer frequency, TF over GST control).
Take CATTCA: the binding signal in the test with ERF was 1.11 fold enrichment (6-mer frequency, TF over GST control); with ETV3L, 1.08 fold enrichment (6-mer frequency, TF over GST control); with ETS2, 1.01 fold enrichment (6-mer frequency, TF over GST control); with ETV7, 1.09 fold enrichment (6-mer frequency, TF over GST control); with ELF5, 1.02 fold enrichment (6-mer frequency, TF over GST control); with ETV3 it was 1.11 fold enrichment (6-mer frequency, TF over GST control). In addition, the binding signal with ETV6 was 1.09 fold enrichment (6-mer frequency, TF over GST control).
